From PubChem BioAssay (Tox21)
Records with an inconclusive call do not appear. Entries that show only a call come without a potency. The source made the active and inactive calls. The call rests on the fitted dose curve.

Biological target: Acetylcholinesterase (Homo sapiens) (UniProt P22303)
Assay: Acetylcholinesterase (AChE) small molecule antagonists: colormetric cell-based qHTS assay (AID 1347395); further: nearly all actives have a fitted effect of over 30% in size
Conditions: SH-SY5Y cells AChE activity, colorimetric (Ellman); series mostly up to 115 µM
Outline: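 Colorimetric read-out: DTNB detects thiocholine released when cellular AChE in SH-SY5Y cells hydrolyses acetylthiocholine. Cells attached overnight, received compound for 30 min at 37 C, then substrate mix for 90 min at 37 C.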
Potency means the concentration at half of the fitted maximal effect.

Acetylcholinesterase (Homo sapiens), sequence (P22303 whole entry, looked up): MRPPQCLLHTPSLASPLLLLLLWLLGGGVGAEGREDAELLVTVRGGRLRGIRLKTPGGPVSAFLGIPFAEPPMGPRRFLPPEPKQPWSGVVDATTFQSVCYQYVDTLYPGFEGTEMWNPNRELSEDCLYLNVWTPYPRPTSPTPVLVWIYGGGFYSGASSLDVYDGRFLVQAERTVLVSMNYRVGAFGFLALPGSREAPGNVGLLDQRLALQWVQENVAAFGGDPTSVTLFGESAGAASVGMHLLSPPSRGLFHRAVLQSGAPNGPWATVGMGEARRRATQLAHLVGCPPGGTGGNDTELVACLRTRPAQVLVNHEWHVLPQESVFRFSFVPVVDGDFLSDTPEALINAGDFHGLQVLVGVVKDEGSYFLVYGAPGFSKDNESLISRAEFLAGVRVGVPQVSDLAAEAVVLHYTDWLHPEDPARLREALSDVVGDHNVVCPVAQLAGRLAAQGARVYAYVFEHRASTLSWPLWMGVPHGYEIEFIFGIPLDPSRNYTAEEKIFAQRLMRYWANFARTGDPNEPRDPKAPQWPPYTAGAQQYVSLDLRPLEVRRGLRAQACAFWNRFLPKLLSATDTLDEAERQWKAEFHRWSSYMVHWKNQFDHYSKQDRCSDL

Structure (SMILES)	Potency
OC(c1ccc(Cl)cc1)(c1ccc(Cl)cc1)c1cccnc1	inactive
[CH3][Sn]([CH3])([Cl])[Cl]	inactive
CC(O)(CS(=O)(=O)c1ccc(F)cc1)C(=O)Nc1ccc(C#N)c(C(F)(F)F)c1 (stereo not drawn)	inactive
CCCCCCCCCCOC(=O)c1ccccc1C(=O)OCCCCCCCCCC	inactive
N#Cc1ccc(Cl)cc1	inactive
CCOP(=S)(OCC)SCn1nnc2ccccc2c1=O	12.6 µM (active)
O=C(CCl)c1ccc(Cl)cc1Cl	inactive
Sc1ccccc1Cl	inactive
CC(c1ccc(O)cc1)(c1ccc(O)cc1)c1ccc(O)cc1	inactive
Cc1ccccc1CCl	inactive
O=C(Nc1ccccc1)Nc1ccnc(Cl)c1	inactive
O=[N+]([O-])C(Br)(CO)CO	79.6 µM (active)
COc1nn(CSP(=S)(OC)OC)c(=O)s1	69.6 µM (active)
CC(=O)CCC(C)=O	inactive
COP(=S)(OC)Oc1ccc([N+](=O)[O-])cc1Cl	inactive
CC(C)N(CCC(C(N)=O)(c1ccccc1)c1ccccn1)C(C)C (stereo not drawn)	inactive
C[C@H]1CNCCc2ccc(Cl)cc21	inactive
O=C(O)C(F)(F)C(F)(F)C(F)(F)C(F)(F)C(F)(F)C(F)(F)C(F)(F)C(F)(F)C(F)(F)C(F)(F)F	inactive
c1ccc(CN2CCNCC2)cc1	inactive
O=C(Nc1ccccc1)Nc1cnns1	inactive
CO/C=C(/C(=O)OC)c1ccccc1COc1cccc(C(F)(F)F)n1	inactive
CNC(C)Cc1ccccc1OC (stereo not drawn)	inactive
CC(C)=CCOc1c2occc2cc2ccc(=O)oc12	inactive
